Reference: the antibiotic and cytotoxicity screens of Wong et al. (2023)
The campaign covered roughly 39,000 compounds. About 1,500 (3.8%) were called active. The sample as a whole holds a higher share of actives than the screen did.

System: HSkMC (human skeletal muscle cells)
Assay: cytotoxicity call (relative viability < 0.9)
Conditions: 10 µM

Row | SMILES | cytotoxicity call
1 | Cc1ccc(OC(=O)N(C)C[C@H]2OCc3ccccc3-c3c(n(C)c4ccccc34)C(=O)N([C@H](C)CO)C[C@@H]2C)cc1 | active
2 | O=S(=O)(O)O.Oc1cccc2cccnc12 | inactive
3 | Cc1nc(-c2ccc(-c3ccc(C(=O)N4CCc5cc6c(cc54)C4(CCN(C)CC4)CO6)cc3)c(C)c2)no1 | active
4 | C[C@H]1CN(C)[C@@H](C)C[C@@H]1n1[nH]c(=O)cc1N | inactive
5 | C[C@H]1CN([C@@H](C)CO)C(=O)CCCn2cc(nn2)CO[C@H]1CN(C)C(=O)Oc1ccc2ccccc2c1 | inactive
6 | Cl.c1ccc2c(c1)OCC(C1=NCCN1)O2 (configuration not stated) | inactive
7 | Cc1cc2c(C(C)C)c(O)c(O)c(C=O)c2c(O)c1-c1c(C)cc2c(C(C)C)c(O)c(O)c(C=O)c2c1O [listing 2 of 2 here] | active
8 | NC[C@H]1CCCc2ccc(Cl)cc21 | inactive
9 | CC(C)C12OC1C1OC13C1(C)CCC4=C(COC4=O)C1CC1OC13C2O (configuration not stated) | inactive
10 | NCCc1ccc(O)cc1 [listing 1 of 2 here] | inactive
11 | NSC(=S)N1CCCC1 | inactive
12 | NC1N[C@H]2CCCC[C@@H]2N1 | inactive
13 | C[C@@H]1CC[C@@]2(OC1)O[C@H]1[C@@H](O)[C@H]3[C@H]4CC[C@H]5C[C@H](O[C@@H]6O[C@H](CO)[C@H](O[C@@H]7O[C@H](CO)[C@@H](O)[C@H](O[C@@H]8OC[C@@H](O)[C@H](O)[C@H]8O)[C@H]7O[C@@H]7O[C@H](CO)[C@H](O)[C@H](O[C@@H]8O[C@H](CO)[C@@H](O)[C@H](O)[C@H]8O)[C@H]7O)[C@H](O)[C@H]6O)[C@H](O)C[C@]5(C)[C@@H]4CC[C@]3(C)[C@H]1[C@@H]2C | inactive
14 | Cc1nc2c(=O)n(C)c(=O)nc-2n(C)n1 | active
15 | COc1ccc(C2(CN)CCCC2)cc1 | inactive
16 | CN(C)C(=O)CCC(=O)N1C[C@H]2C[C@@H]1CN2 | inactive
17 | NC1CC1c1ccccc1.O=S(=O)(O)O (configuration not stated) | inactive
18 | C[C@]12CC[C@H](Cl)C[C@@H]1CC[C@@H]1[C@@H]2CC[C@]2(C)C(=O)CC[C@@H]12 | inactive
19 | O=[N+]([O-])C(Br)(CO)CO [listing 2 of 2 here] | active
20 | CN1CCc2cc3c(cc2C1O)OCO3.Cl (configuration not stated) | inactive
21 | C=CCN1C(=O)NC(=O)/C(=C/c2ccco2)C1=O | active
22 | O=C(c1ccno1)N1C[C@@H]2CCN[C@@H]2C1 | inactive

Row | SMILES | cytotoxicity call
23 | O=c1cccc2n1CC1CNCC2C1 (configuration not stated) | inactive
24 | [N-]=[N+]=NCc1ccccc1C[C@]1(C(=O)NCc2ccccc2)N=C(c2ccc(OCCCO)cc2)O[C@H]1c1ccccc1N=[N+]=[N-] | inactive
25 | CC12CC(=O)C3C(CCC4=CC(=O)CCC43C)C1CCC2=O (configuration not stated) | inactive
26 | COCC(=O)N[C@@H]1[C@@H]2CNC[C@@H]21 | inactive
27 | O=C1C=CC(=O)c2c(O)cccc21 | inactive
28 | Cc1cc2c(C(C)C)c(O)c(O)c(C=O)c2c(O)c1-c1c(C)cc2c(C(C)C)c(O)c(O)c(C=O)c2c1O [listing 1 of 2 here] | inactive
29 | CC1OC(OC2C(O)C(O)C(O)C(O)C2O)C(N)CC1NC(=N)C(=O)O.Cl (configuration not stated) | inactive
30 | CNc1ccccc1C(=O)O | inactive
31 | CC(=O)O[C@H]1C(=O)[C@]2(C)[C@@H](O)C[C@H]3OC[C@@]3(OC(C)=O)[C@@H]2[C@H](OC(=O)c2ccccc2)[C@]2(O)C[C@H](O)C(C)=C1C2(C)C | inactive
32 | COc1cc(C=O)cc(OC)c1OC | inactive
33 | CC1=NCCc2c1[nH]c1cc(O)ccc21.Cl.O.O | inactive
34 | O=C(O)[C@H]1[C@H](C(=O)O)[C@H]2CC[C@@H]1O2 | inactive
35 | CC(=O)O.Cc1cc2c(C(C)C)c(O)c(O)c(C=O)c2c(O)c1-c1c(C)cc2c(C(C)C)c(O)c(O)c(C=O)c2c1O | inactive
36 | CCC[C@@H](CN)c1ccc(F)cc1 | inactive
37 | c1ccc2cc3c(cc2c1)-c1cccc2cccc-3c12 | inactive
38 | Cc1cccc(CN2C[C@H]3OCCN(C)[C@H]3C2)n1 | inactive
39 | [N-]=[N+]=NCC(=O)N1CCOCC1 | inactive
40 | COC(=O)[C@H]1CNC(=O)C1 | inactive
41 | CC(C)[C@@H]1NC[C@@H]2CCCN2C1=O | inactive
42 | CN1CC[C@]2(CCCO2)C1 | inactive
43 | C[C@@H]1CN([C@H](C)CO)C(=O)CCCn2nncc2CO[C@@H]1CN(C)C(=O)Oc1cccc2ccccc12 | inactive
44 | CC(=O)OC1CC(OC(C)=O)C2(C)C(CC(OC(C)=O)C3(C)C2CCC2(C)C(c4ccoc4)C(=O)C4OC423)C1(C)C (configuration not stated) | inactive

Row | SMILES | cytotoxicity call
45 | COC(=O)NC(=S)Nc1ccccc1NC(=S)NC(=O)OC | active
46 | COc1c(C[C@@H](C)O)c2c3c(C[C@@H](C)O)c(OC)c(=O)c4c(O)cc5c(c6c(cc(O)c(c1=O)c62)OCO5)c43 | active
47 | CC(C)Oc1ccc(CCN)cc1 | inactive
48 | CN1C(=O)[C@@]23C[C@]4([C@@]56C[C@]78SS[C@](CO)(C(=O)N7[C@@H]5Nc5ccccc56)N(C)C8=O)c5ccccc5N[C@H]4N2C(=O)[C@@]1(CO)SS3 | active
49 | CC(=O)N[C@@H]1[C@H](O[C@@H]2O[C@H](C[C@@H](O)[C@H]3O[C@@H](n4ccc(=O)[nH]c4=O)[C@H](O)[C@@H]3O)[C@H](O)[C@H](O)[C@H]2NC(=O)/C=C/CCCCCCCCC(C)C)O[C@@H](CO)[C@H](O)[C@H]1O | inactive
50 | COC(=O)[C@@]1(Cc2ccccc2N=[N+]=[N-])N=C(c2ccc(OCCCO)cc2)O[C@H]1c1ccccc1N=[N+]=[N-] | active
51 | O=C(NC(=O)c1c(F)cccc1F)Nc1cc(Cl)c(OC(F)(F)[C@@H](F)C(F)(F)F)cc1Cl | active
52 | O=C1CC2OCC=C3CN4CCC56c7ccccc7N1C5C2C3CC46.O=S(=O)(O)O (configuration not stated) | inactive
53 | N[C@]1(C(=O)O)CC[C@@H](C(=O)O)C1 | inactive
54 | Cc1cccc(N2CCNCC2)n1 | inactive
55 | CN[C@@H](C)Cc1cnccn1 | inactive
56 | O=C(NC(=O)c1c(F)cccc1F)Nc1cc(Cl)c(OC(F)(F)C(F)C(F)(F)F)cc1Cl (configuration not stated) | inactive
57 | COC(=O)[C@]1(Cc2ccccc2CN=[N+]=[N-])N=C(c2ccc(OCCCO)cc2)O[C@@H]1c1ccccc1CN=[N+]=[N-] | inactive
58 | CN(C)C(=O)[C@@]1(Cc2ccccc2CN=[N+]=[N-])N=C(c2ccc(OCCCO)cc2)O[C@H]1c1ccccc1N=[N+]=[N-] | inactive
59 | CC1=CC(=O)c2c(O)cccc2C1=O | active
60 | CC(C)c1ccc2[nH]c(=O)c(CCN)cc2c1 | inactive
61 | CNCCc1ccc(O)c(O)c1 | inactive
62 | CC(N)(Cc1ccccc1)c1ccccc1 (configuration not stated) | inactive
63 | CC(C)(O)/C=C/C(=O)[C@](C)(O)[C@H]1[C@H](O)C[C@@]2(C)[C@H]3CC=C4[C@@H](CC(=O)C(=O)C4(C)C)[C@]3(C)C(=O)C[C@]12C | active
64 | S=C=Nc1cccc(C2(N3CCCCC3)CCCCC2)c1 | inactive
65 | O=C1CO[C@]2(CNCCOC2)CN1CC1CC1 | inactive
66 | CN1C[C@H](C(=O)N[C@]2(C)O[C@@]3(O)[C@@H]4CCCN4C(=O)[C@H](Cc4ccccc4)N3C2=O)C=C2c3cccc4[nH]cc(c34)C[C@H]21 | inactive

Row | SMILES | cytotoxicity call
67 | CN1CCC2(C)c3cc(O)ccc3N(C)C12.O=C(O)C=CC(=O)O (configuration not stated) | inactive
68 | CC(C)N(C)C[C@H]1CO[C@]2(CNCCOC2)C1 | inactive
69 | CCN(Cc1ccc(Cl)nc1)C(=C[N+](=O)[O-])NC | inactive
70 | CCCCCCCCCc1ccc(O)cc1 | active
71 | O=c1[nH]c2ccccc2n1CCCN1CCC(n2c(=O)[nH]c3cc(Cl)ccc32)CC1 | inactive
72 | O=C(O)Cc1cccnc1C(=O)O | inactive
73 | c1ccc2c(c1)sc1ccccc12 | active
74 | CC(C)=CCCC1(C)C=Cc2c(O)c3c(c(CC=C(C)C)c2O1)OC12C(=CC4CC1C(C)(C)OC2(CC=C(C)C(=O)O)C4=O)C3=O (configuration not stated) | active
75 | O=C1CO[C@H]2CNC[C@@H]2N1CC1CCCC1 | inactive
76 | CC12CCC3C(CCC4(O)CC(O)CCC34C=O)C1(O)CCC2C1=CC(=O)OC1 (configuration not stated) | active
77 | O=[N+]([O-])C(Br)(CO)CO [listing 1 of 2 here] | active
78 | NCCc1ccc(O)cc1 [listing 2 of 2 here] | inactive
79 | CO[C@@H]1C[C@@H](C[C@H]2CC[C@H](C)[C@H]([C@@H](C)C(=O)O)O2)O[C@]2(O[C@](C)([C@H]3CC[C@@](C)([C@H]4O[C@@H]([C@H]5O[C@@](O)(CO)[C@H](C)C[C@@H]5C)C[C@@H]4C)O3)C[C@H]2C)[C@@H]1C | active
80 | CNc1ccc2oc(C[C@H]3O[C@@]4(CC[C@H]3C)O[C@H]([C@H](C)C(=O)c3ccc[nH]3)[C@H](C)C[C@H]4C)nc2c1C(=O)O | active
81 | CC(=O)O[C@@]12CO[C@@H]1C[C@H](O)[C@@]1(C)C(=O)[C@H](O)C3=C(C)[C@@H](OC(=O)[C@H](O)[C@@H](NC(=O)c4ccccc4)c4ccccc4)C[C@](O)([C@@H](OC(=O)c4ccccc4)[C@H]21)C3(C)C | inactive
82 | CCN(C)C(=O)Oc1cccc(C(C)N(C)C)c1.O=C(O)C(O)C(O)C(=O)O (configuration not stated) | inactive
83 | COc1cc(CCN)ccc1O | inactive
84 | COc1ccc(OC(=O)N(C)C[C@@H]2OCc3ccccc3-c3c(n(C)c4ccccc34)C(=O)N([C@@H](C)CO)C[C@H]2C)cc1 | inactive
85 | O=C1C[C@@H](CO)CN1 | inactive
86 | C1CCN(C[C@H]2CO[C@]3(CNCCOC3)C2)C1 | inactive
87 | C=CCC1(O)CCC2C3CCC4=CCCCC4C3CCC21C (configuration not stated) | active
